40 compounds from PubChem BioAssay (NCI) can be followed below.

This is part of a sample that, as a whole, favours compounds with a hit. Of some 79,000 tested, about 15% had one in any assay. Unmarked numbers belong to inactive results. Activity calls are given as the source filed them. No stated cut-off is given here; in the data, active means growth inhibition above about 70%; inactive means the rest.

The test can be described thus: NCI Yeast Anticancer Drug Screen. Data for the mec2-1 strain (AID 157). The following applies: S. cerevisiae mec2-1 strain, at 50.0 µM, hits give high values. The method in brief:
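Using mec2-1 yeast: add compound, measure growth, express inhibition versus vehicle-treated cultures.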
Regarding `CCN(CC)C(=O)c1cc2c(cc1[N+](=O)[O-])OCO2`, the growth inhibition was -15.4%.
Under `CC(=O)n1[nH]c(=O)n(-c2ccc(Cl)cc2)c1=O` stands -37.2%; under `CCC(C)NCC/C(=C\[Si](C)(C)C)c1ccccc1` (stereo not given), -11.8%; under `COc1ccc(Cl)cc1NC(=O)c1ccccc1C(=O)O`, 20.9%.
On to `CC(=O)c1c(O)cccc1O`, for which the growth inhibition was -13.8%.
On to `Cc1ccc2snc(C(=O)O)c2c1[N+](=O)[O-]`, for which the growth inhibition is 0.65%.
Under `COC1(OC)C2(Cl)CC(C(=O)O)C1(Cl)C(Cl)=C2Cl` (stereo not given) stands 3.85%; under `CC(CN1CCCC1)(Oc1ccccc1)C(=O)c1ccccc1` (stereo not given), -0.45%.
With `ClC(Cl)=C(c1ccccc1)c1ccccc1`, the growth inhibition is 22.4%.
Regarding `C#CC(C)(C)CC`, the growth inhibition was -16.4%.
Under `C[N+]([O-])(C/C=C/c1ccccc1)c1ccccc1` (stereo not given) stands -2.3%; under `CC(C)C1(C(C)C)OCC(CO)O1` (stereo not given), -7.75%.
Then `CC1=C(OCCCl)C2CC1C1C(=O)N(c3ccccc3)C(=O)C21` (stereo not given), with -29.1%; and `COC(=O)c1ccccc1Cl`, with 4%.
Then `C=CCC(O)CC=C`, with -47.5%; and `OCCSc1ccc(Cl)cc1`, with 25.9%; and `N#CC(C#N)=CC(C#N)C#N`, with -4.3%.
Take `CC1CNC(=S)O1` (stereo not given): the growth inhibition is -15.5%.
Then `C[N+](C)(C)CCC(=O)N1C/C(=C\c2ccccc2)C(=O)/C(=C/c2ccccc2)C1`, with -15.2%; and `NC(=O)Cc1csc(Br)n1`, with 0.8%; and `Nc1ncnc2nc(N3CCN(CCO)CC3)[nH]c12`, with -8.75%.
Then `Cc1ccc(SC(C)/C=C/NNC2=NC(c3ccccc3)C(c3ccccc3)=NN2)cc1` (stereo not given), with 10.2%; and `O=c1nc(Sc2ccccc2)ccn1C1OC(CO)C(O)C1O` (stereo not given), with -8.95%; and `C[N+]1(C)CCC(C(=O)c2ccccc2)CC1`, with 4.95%.
Under `N=C1C(O)=CC(=O)C(O)=C1C(=O)O` stands 3.9%; under `CCNC(=O)OC1C=CS(=O)(=O)C1` (stereo not given), -9.45%.
As to `S=c1[nH]nc2nc3c4ccccc4c4ccccc4c3nn12`, the growth inhibition is 22.8%.
Under `Cc1ccc(S(=O)c2ccccc2C(O)(C(F)(F)F)C(F)(F)F)cc1` (stereo not given) stands 75.8% (active); under `OC1CCCCC2CC2C1O` (stereo not given), -2.8%; under `CN(C)CC1CC=CCC1CN(C)C` (stereo not given), 0%.
With `CCCCOC1NC(=O)NC(=O)C1(F)C(=O)OCC` (stereo not given), the growth inhibition is -9.75%.
For the compound `CC(=O)Nc1ccc(CCNC(=O)c2ccc3ccccc3c2O)cc1`, the growth inhibition is -33.1%.
For the compound `O=C(Nc1nc(=S)[nH][nH]1)C(=O)C1C(=O)Nc2ccccc2S1=O` (stereo not given), the growth inhibition was -10.8%.
Then `CCOP(=O)(OCC)/C(C#N)=C/c1c(C)[nH]c2ccccc12`, with -10.8%.
Under `Cc1cc(C)c(C#N)c(SC(C(=O)NC(C)(C)C)c2ccccc2)n1` (stereo not given) stands -16.8%; under `CCN(CC)CCOC(=O)c1c(C)cc(C)cc1C`, -9.4%.
Then `Nc1nc(N)c2[nH]cnc2n1` (tested in a mixture with another compound), with -17.1%; and `CC(C)N(CC(=O)O)CC(=O)O`, with -13.4%; and `Cc1c(CCOC=O)c(=O)[nH]c2nncn12`, with -29.6%.
On to `CC(=O)Oc1c2oc3cc(O)c(O)cc3c2c(OC(C)=O)c2oc3cc(O)c(O)cc3c12`, for which the growth inhibition is 0.05%.
